The text below walks through data of PubChem BioAssay (NCATS).

Inconclusive results are not listed. Unmarked numbers belong to inactive results. The source made the active and inactive calls. Unless noted, calls come from the whole dose curve; as a rule, active = well fitted curve in the direction sought with a large enough effect; inconclusive = small, poorly fitted or top-dose-only effect, or another doubt; inactive = no such curve, though single readings can be large; an effect the other way counts as inactive or inconclusive.

Test [1] in a line: qHTS for Inhibitors of Plasmodium falciparum (GB4) proliferation (AID 504315).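 For activity change, negative = inhibition: 0% = DMSO vehicle and -100% = 0.29 µM artemisinin control.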 Note: nearly all actives have a fitted effect of over 50% in size. Note: potency is the fitted concentration of half-maximal effect. Summed up:
(§1)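 Parasite growth measured as SYBR Green DNA fluorescence (ex 485, em 535 nm) after overnight lysis following 72 h culture at 37 °C, 0.3% parasitemia, 2.5% hematocrit. Values normalized against DMSO and 0.29 uM artemisinin controls, with plate-stack correction.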
A general note: Quantitative high-throughput screening tests each substance at several concentrations.

The nature of test [2]: qHTS for Inhibitors of Plasmodium falciparum (7G8) proliferation (AID 504316).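 For activity change, negative = inhibition: series mostly up to about 6.7 µM; 0% = DMSO vehicle and -100% = 0.29 µM artemisinin full kill.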 Note: nearly all actives have a fitted effect of over 65% in size. Note: potency is the fitted concentration of half-maximal effect. Summed up: as §1
Test [3] can be described thus: qHTS for Inhibitors of Plasmodium falciparum (HB3) proliferation (AID 504318).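 For activity change, negative = inhibition: 0% = DMSO vehicle and -100% = artemisinin control.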 Note: nearly all actives have a fitted effect of over 60% in size. Note: potency is the fitted concentration of half-maximal effect. Summed up:
as §1

Test [4] is described as follows: qHTS for Inhibitors of Plasmodium falciparum (CP250) proliferation (AID 504320).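 Note: plate controls were DMSO vehicle for no effect and 0.29 µM artemisinin control for full effect.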 Summed up: as §1
Test [5] concerns the target Atrial natriuretic peptide receptor 1 (Homo sapiens) (UniProt P16066). Briefly: Natriuretic polypeptide receptor (hNpr1) antagonism - Pilot CMLD screen (AID 1347052; calls by dose curve;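 note: HEK293 cells with hNpr1 stimulated by hNppA peptide at 0.1 nM; cGMP level read as GloSensor luciferase luminescence after agonist stimulation; series mostly up to about 9.2 µM; % is set by controls: 0 for no effect and ±100 for the full control effect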).
Test [6] concerns the target Cytochrome P450 2C9 (Homo sapiens) (UniProt P11712). Briefly: qHTS Assay for Inhibitors and Substrates of Cytochrome P450 2C9 (AID 883). Note: % is set by controls: 0 for no effect and ±100 for the full control effect; nearly all actives have a fitted effect of over 60% in size. Summed up:
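Signal: luciferase luminescence reporting luciferin produced by CYP2C9. Conditions: 10nM enzyme, Luciferin-H 100uM at KM, 25mM KPO4, 37C, 60 min NADPH-driven reaction. Reference: 57uM sulphaphenazole as 100% inhibition.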

For test [7], the target named is Cytochrome P450 3A4 (Homo sapiens) (UniProt P08684). Briefly: qHTS Assay for Inhibitors and Substrates of Cytochrome P450 3A4 (AID 884). Note: series mostly up to about 57 µM; % is set by controls: 0 for no effect and ±100 for the full control effect; nearly all actives have a fitted effect of over 50% in size. Summed up: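 Luminescent readout of luciferin produced by CYP3A4 (20 nM) dealkylation of Luciferin-PPXE, 25 uM (its KM). NADPH-driven reaction ran 60 min at RT after 10 min compound preincubation; data scaled to 57 uM ketoconazole as 100% inhibition.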

Test [8] concerns the target Cytochrome P450 2D6 (Homo sapiens) (UniProt P10635). In words: qHTS Assay for Inhibitors and Substrates of Cytochrome P450 2D6 (AID 891).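 Note: luciferin methyl ether substrate demethylated by CYP2D6 with NADPH regeneration; % is set by controls: 0 for no effect and ±100 for the full control effect; nearly all actives have a fitted effect of over 60% in size.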 Summed up:
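Luminescent read-out of luciferin formed by 5 nM human CYP2D6 demethylating 30 uM Luciferin-ME EGE (Km level) over 60 min at room temperature after NADPH regeneration addition. Data normalized to full inhibition by 1.43 uM quinidine.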

Test [9] concerns the target Cytochrome P450 2C19 (Homo sapiens) (UniProt P33261). In words: qHTS Assay for Inhibitors and Substrates of Cytochrome P450 2C19 (AID 899). Note: % is set by controls: 0 for no effect and ±100 for the full control effect; nearly all actives have a fitted effect of over 60% in size. Summed up:
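Signal comes from luciferase acting on luciferin released by CYP2C19-mediated hydroxylation of Luciferin-H EGE, 10uM (KM). Assay mix: 5nM enzyme, 50mM KPO4; 60 min at 37C with NADPH regeneration. Data normalized against 57uM ketoconazole.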

Sequence of Atrial natriuretic peptide receptor 1 (Homo sapiens) (P16066 whole entry, looked up): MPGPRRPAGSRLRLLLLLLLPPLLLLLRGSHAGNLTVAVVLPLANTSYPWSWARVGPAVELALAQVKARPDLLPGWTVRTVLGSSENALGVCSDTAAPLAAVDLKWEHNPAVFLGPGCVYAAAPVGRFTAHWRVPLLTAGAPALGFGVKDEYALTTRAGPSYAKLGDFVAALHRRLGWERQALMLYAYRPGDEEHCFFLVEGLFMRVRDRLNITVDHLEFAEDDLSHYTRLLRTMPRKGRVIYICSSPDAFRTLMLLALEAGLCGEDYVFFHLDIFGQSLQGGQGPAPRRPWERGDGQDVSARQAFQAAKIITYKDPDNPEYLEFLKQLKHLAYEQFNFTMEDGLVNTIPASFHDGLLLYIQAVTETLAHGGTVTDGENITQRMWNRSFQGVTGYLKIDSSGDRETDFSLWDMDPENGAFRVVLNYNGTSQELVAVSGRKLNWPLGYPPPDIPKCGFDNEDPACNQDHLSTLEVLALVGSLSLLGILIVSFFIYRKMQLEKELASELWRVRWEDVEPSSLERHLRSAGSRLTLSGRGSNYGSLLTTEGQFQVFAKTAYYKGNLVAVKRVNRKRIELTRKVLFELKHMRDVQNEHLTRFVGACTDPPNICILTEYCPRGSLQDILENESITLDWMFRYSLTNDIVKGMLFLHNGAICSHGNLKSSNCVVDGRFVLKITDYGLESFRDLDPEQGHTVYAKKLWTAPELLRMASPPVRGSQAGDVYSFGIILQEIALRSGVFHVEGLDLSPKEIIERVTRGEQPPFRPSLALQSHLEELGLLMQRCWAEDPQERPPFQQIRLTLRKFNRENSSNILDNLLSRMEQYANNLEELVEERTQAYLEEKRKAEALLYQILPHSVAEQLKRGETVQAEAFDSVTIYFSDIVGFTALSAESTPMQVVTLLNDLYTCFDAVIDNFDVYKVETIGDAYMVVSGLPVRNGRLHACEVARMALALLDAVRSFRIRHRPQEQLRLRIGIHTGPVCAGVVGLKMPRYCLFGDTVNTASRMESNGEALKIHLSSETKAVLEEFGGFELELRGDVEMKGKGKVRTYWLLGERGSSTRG
Sequence of Cytochrome P450 2C19 (Homo sapiens) (P33261 whole entry, looked up): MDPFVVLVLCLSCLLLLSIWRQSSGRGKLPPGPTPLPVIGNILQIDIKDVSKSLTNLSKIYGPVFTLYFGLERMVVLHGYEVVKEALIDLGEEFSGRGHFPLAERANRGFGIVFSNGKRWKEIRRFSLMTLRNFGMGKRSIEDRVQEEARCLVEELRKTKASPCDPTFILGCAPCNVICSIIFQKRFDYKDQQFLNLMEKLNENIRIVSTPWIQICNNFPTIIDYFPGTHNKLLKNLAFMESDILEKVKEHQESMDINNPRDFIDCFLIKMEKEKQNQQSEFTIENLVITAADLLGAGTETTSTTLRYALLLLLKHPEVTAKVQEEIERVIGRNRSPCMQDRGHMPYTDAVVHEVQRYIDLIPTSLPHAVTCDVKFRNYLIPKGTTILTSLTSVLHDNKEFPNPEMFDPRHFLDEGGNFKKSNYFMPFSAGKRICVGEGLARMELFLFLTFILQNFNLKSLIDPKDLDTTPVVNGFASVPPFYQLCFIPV
Sequence of Cytochrome P450 2C9 (Homo sapiens) (P11712 whole entry, looked up): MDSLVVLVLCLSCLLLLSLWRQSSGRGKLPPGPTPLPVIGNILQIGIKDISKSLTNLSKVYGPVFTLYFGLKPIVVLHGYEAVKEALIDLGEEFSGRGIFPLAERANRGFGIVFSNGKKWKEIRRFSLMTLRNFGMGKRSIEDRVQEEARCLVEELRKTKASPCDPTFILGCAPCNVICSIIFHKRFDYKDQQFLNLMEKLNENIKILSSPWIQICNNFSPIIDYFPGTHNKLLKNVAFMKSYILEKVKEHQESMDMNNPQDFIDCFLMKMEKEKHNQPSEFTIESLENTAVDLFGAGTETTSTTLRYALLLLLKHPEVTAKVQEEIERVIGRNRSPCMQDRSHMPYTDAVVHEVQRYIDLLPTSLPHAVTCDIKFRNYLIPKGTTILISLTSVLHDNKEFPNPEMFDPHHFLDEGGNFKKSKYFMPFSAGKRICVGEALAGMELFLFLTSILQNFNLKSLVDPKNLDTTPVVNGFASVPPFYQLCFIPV
Sequence of Cytochrome P450 3A4 (Homo sapiens) (P08684 whole entry, looked up): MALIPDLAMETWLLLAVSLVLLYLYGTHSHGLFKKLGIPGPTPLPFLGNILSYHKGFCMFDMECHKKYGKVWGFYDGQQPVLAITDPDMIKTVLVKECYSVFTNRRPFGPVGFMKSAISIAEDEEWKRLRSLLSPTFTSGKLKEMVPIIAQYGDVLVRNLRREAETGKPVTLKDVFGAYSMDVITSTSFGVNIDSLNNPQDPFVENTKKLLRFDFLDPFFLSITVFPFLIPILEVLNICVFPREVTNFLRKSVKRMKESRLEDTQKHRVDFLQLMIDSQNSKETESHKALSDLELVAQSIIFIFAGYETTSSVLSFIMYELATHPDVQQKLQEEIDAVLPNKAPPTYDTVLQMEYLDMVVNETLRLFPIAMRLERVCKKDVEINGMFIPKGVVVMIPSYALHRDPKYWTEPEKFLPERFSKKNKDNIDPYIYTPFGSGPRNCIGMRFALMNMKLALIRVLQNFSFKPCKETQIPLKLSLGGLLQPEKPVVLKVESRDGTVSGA
Sequence of Cytochrome P450 2D6 (Homo sapiens) (P10635 whole entry, looked up): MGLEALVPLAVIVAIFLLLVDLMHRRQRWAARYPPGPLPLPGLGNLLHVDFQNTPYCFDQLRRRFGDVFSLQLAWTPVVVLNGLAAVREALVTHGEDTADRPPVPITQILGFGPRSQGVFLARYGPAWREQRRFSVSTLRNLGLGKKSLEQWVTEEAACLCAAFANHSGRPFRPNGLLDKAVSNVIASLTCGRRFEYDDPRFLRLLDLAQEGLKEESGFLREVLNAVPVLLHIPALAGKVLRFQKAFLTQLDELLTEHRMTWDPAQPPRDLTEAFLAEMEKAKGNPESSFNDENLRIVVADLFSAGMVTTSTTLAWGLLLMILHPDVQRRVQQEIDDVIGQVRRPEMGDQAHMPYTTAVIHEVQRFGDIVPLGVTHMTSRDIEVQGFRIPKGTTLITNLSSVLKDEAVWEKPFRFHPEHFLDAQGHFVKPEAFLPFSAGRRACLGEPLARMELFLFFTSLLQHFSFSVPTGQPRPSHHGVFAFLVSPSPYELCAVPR

Consider `CC(C)=CCN1C(=O)[C@]2(OCCC=C[C@H]2C)c2c(Br)cccc21`, for which the Potency entry in test [1], in test [2], in [3], in [4] and in [5] was “inactive” throughout.

In the case of `CCCCC1=CC2=C(c3ccco3)C(=O)C(C)(OC(=O)c3ccc(OC)cc3)C(=O)C2=CN1CC1CC1` (stereo unspecified), the Potency result in [1], in [2], in test [3], in [4] and in test [5] was “inactive” in each case.

For the compound `COc1ccc(C(=O)Oc2cc(OC)cc(OC)c2C(C)=O)cc1`, the figures for the activity change, negative = inhibition in test [6], in test [7] and in [8] were 19.9% [at 11.4 µM], -16.9% [at 11.4 µM] and 5.18% [at 11.4 µM], respectively. Moreover, the activity, negative = inhibition in test [9] was 27.9% [at 11.4 µM]. In addition, the Potency result in test [1], in test [2], in test [3], in test [4] and in test [5] was “inactive” in each case.

As for `C#CCN1C(=O)[C@]2(O[C@H](C)CC3=CCCC32)c2c(Br)cccc21` (stereo partly specified), the Potency result in [1], in test [2], in test [3], in test [4] and in [5] was “inactive” in each case.

As for `COC(=O)N(C=Cc1ccc(OC)cc1)CCc1ccc(OC)c(OC)c1`, the Potency result in [1], in [2], in test [3], in [4] and in test [5] was “inactive” in each case.

As to `COC(=O)N[C@H](c1ccccc1)C(C(=O)OC)C(=O)OC`, the Potency in [1] was 1510 nM (active); in test [2] it was 1900 nM (active); in [3], 1900 nM (active). For the same compound, the Potency entry in test [4] and in test [5] was “inactive” in each case.

`C=CCN1C(=O)[C@@]2(CC(C)=CC[C@@H](C)O2)c2c(Br)cccc21`: the Potency entry in test [1], in [2], in [3], in test [4] and in test [5] was “inactive” in each case.

With `CC(=CCO)CCO`, the Potency result in test [1], in test [2], in test [3], in [4] and in [5] was “inactive” each time.

Consider `C[C@@H]1CC[C@H]2C(=O)N(Cc3ccccc3)C[C@@H](O)CN2[C@@H]1c1cccc(Br)c1`, for which the Potency result in test [1], in [2], in test [3], in [4] and in test [5] was “inactive” in each case.

`C=C(C)C(O)C=CC=Cc1ccccc1` (stereo unspecified): the Potency result in [1], in test [2], in test [3], in [4] and in test [5] was “inactive” in each case.

`Cc1cc(C)cc(CO[C@H]2C=C[C@@H](c3ccccc3)O[C@H]2CO)c1`: the Potency entry in test [1], in test [2], in [3], in [4] and in test [5] was “inactive” throughout.

Regarding `O=P1(O)Oc2c(c(-c3ccccc3)cc3ccc4ccccc4c23)-c2c(-c3ccccc3)cc3ccc4ccccc4c3c2O1`, the Potency entry in test [1], in [2], in test [3], in [4] and in test [5] was “inactive” in each case.

For the compound `COc1ccc(O[C@H]2C=C[C@@H](c3ccccc3)O[C@H]2COC(=O)CCC(C)=NO[C@@H]2O[C@H](COC(C)=O)[C@@H](OC(C)=O)[C@H](OC(C)=O)[C@@H]2OC(C)=O)cc1`, the Potency entry in test [1], in test [2], in [3], in test [4] and in test [5] was “inactive” in each case.

On to `C=CCOC(=O)N[C@@H](c1cccs1)C(C(C)=O)C(C)=O`, for which the Potency entry in test [1], in test [2], in test [3], in test [4] and in test [5] was “inactive” in each case.

For the compound `CC(C)(C)Nc1oc(-c2ccccc2)nc1-c1ccccc1`, the Potency entry in test [1], in [2], in test [3], in [4] and in test [5] was “inactive” each time.

Take `C=CCC(Nc1ccc(OC)cc1)(C(=O)OCC)c1ccccc1` (stereo unspecified): the Potency entry in test [1], in [3], in test [4] and in test [5] was “inactive” in each case.

For `COCCN1C(=O)CC[C@@]23C1=NC(C(=O)OC)=C(C(=O)OC)[C@@H]2N(Cc1ccccc1)c1ccccc13`, the Potency result in test [1], in [2], in [4] and in test [5] was “inactive” each time.

`CC#C[C@H](C)[C@@H](OCOC)[C@H](C[C@H](C)Cc1cc(Br)cc(OCc2ccccc2)c1OC)OC`: the values for the Potency in test [1] and in test [3] were 1510 nM (active) and 1690 nM (active), respectively. In addition, the Potency entry in test [5] was “inactive”.

On to `C[C@H]1C=CCC(=O)N[C@@H](c2ccc3ccccc3c2)[C@@H](C)C=CCC(=O)N[C@@H]1c1ccc2ccccc2c1`, for which the Potency entry in test [1], in [3] and in test [5] was “inactive” in each case.

For `C=CCN1C(=O)[C@]2(O[C@H](C)CC3=CCCC32)c2c(Br)cccc21` (stereo partly specified), the Potency entry in test [1], in [2], in test [4] and in [5] was “inactive” throughout.

As to `CC(C)=CCCC(C)=CCON=C1C[C@@H](O)[C@@H](O)[C@@H]2[C@H]3C(=O)N(Cc4ccc5c(c4)OCO5)C(=O)[C@@H]3CC[C@@H]12`, the Potency result in test [1], in [2], in [4] and in test [5] was “inactive” each time.

Take `COc1ccc(O[C@H]2C=C[C@@H](c3ccccc3)O[C@H]2CON=C2c3cc(OC)ccc3O[C@H](c3cccc(OC)c3)[C@H]2O)cc1`: the Potency entry in test [1], in [4] and in test [5] was “inactive” in each case. Besides, in test [2], the Potency was 1690 nM (active).

Take `CC(C)[C@@H](OCc1ccccc1)[C@H](C)CON=C1[C@H]2CCn3c(=O)n(-c4ccccc4)c(=O)n3[C@@H]2[C@H](O)[C@@H]2O[C@H]12`: the Potency entry in test [1], in test [3] and in test [5] was “inactive” in each case.

As for `CC(=O)OC[C@H]1O[C@H](CCON=C(C)CCN2CCCCc3nc(C)c(C)cc32)C=C[C@H]1OC(C)=O`, the Potency entry in test [1], in [3] and in [5] was “inactive” throughout.

As to `CC1(OC(=O)C2CCCC2)C(=O)C=C2C=C(c3ccsc3)N(Cc3ccccc3)C=C2C1=O` (stereo unspecified), the Potency result in test [1], in test [2], in test [4] and in test [5] was “inactive” throughout.

Turning to `Cc1c(O)c(=O)ccn1Cc1ccccc1`, the figures for the activity change, negative = inhibition in test [6] and in test [7] were -0.343% [at 11.4 µM] and -6.33% [at 11.4 µM], respectively. In test [9], the activity, negative = inhibition is 38.4% [at 11.4 µM]. Moreover, the Potency entry in test [1], in test [2] and in test [5] was “inactive” throughout.
